Cell viability data for 39 compounds are collected here from the supplement of paper PMC6522484.

Counter-ions that a name gives are not always drawn. ± gives the standard deviation of the averaged measurements.

The experiment concerns DLD1. As to the kind of experiment: cell viability (CellTiter-Glo) relative to plate median (fraction of plate median); higher = more viable cells. The note with it: 10 µM; treatment time 24 h; reporter: TCF4/Wnt. An outline of the steps: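 Colorectal cancer cells expressing a stably transduced lentiviral TCF/Wnt firefly luciferase reporter were treated in 384-well plates with kinase inhibitor library compounds at a final 10 µM for 24 h. Firefly luciferase or CellTiterGlo luminescence was then read on parallel plates. Well signals were normalised to the plate median (webcellHTS2, additive, no log transformation) and averaged over two independent replicates.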
(In general: ATP-based viability assays read luminescence as a measure of living cells.)
Turning to `O=C(NOC[C@H](O)CO)c1ccc(F)c(F)c1Nc1ccc(I)cc1F`, the cell viability turned out to be 1.05 ± 0.014.

The compound `Cc1cnc(Nc2ccc(N3CCN(C)CC3)cc2)nc1Nc1cccc(S(=O)(=O)NC(C)(C)C)c1` returned a cell viability of 0.912 ± 0.18.

On to `N#CCNC(=O)c1ccc(-c2ccnc(Nc3ccc(N4CCOCC4)cc3)n2)cc1`, for which the cell viability stood at 1.12 ± 0.021.

On to `COc1ccc2c(OCc3nnc4ccc(-c5ccccc5)nn34)ccnc2c1`, for which the cell viability was 1.06 ± 0.093.

Compound `Oc1cc(O)cc(/C=C/c2ccc(O)c(O)c2)c1` [Piceatannol] registered a cell viability of 1.07 ± 0.057.

As to `CN1CC[C@H](c2c(O)cc(O)c3c(=O)cc(-c4ccccc4Cl)oc23)[C@H](O)C1` [Flavopiridol hydrochloride], the cell viability was found to be 1.24 ± 0.092.

Take `CO[C@H]1C[C@@H]2CC[C@@H](C)[C@@](O)(O2)C(=O)C(=O)N2CCCC[C@H]2C(=O)O[C@H]([C@H](C)C[C@@H]2CC[C@@H](O)[C@H](OC)C2)CC(=O)[C@H](C)/C=C(\C)[C@@H](O)[C@@H](OC)C(=O)[C@H](C)C[C@H](C)/C=C/C=C/C=C/1C` [Rapamycin (Sirolimus)]: the cell viability was 0.904 ± 0.15.

In turn, `CC(=O)Nc1nc(C)c(-c2ccc(Cl)c(S(=O)(=O)NCCO)c2)s1` returned a cell viability of 0.947 ± 0.0014.

Consider `O=C1NC(=O)[C@@H](c2cn3c4c(cccc24)CCC3)[C@@H]1c1c[nH]c2ccccc12` [ARQ 197 (Tivantinib)], for which the cell viability worked out at 1.01 ± 0.017.

`CCC(=O)N1CCN(c2ccc(-n3c(=O)ccc4cnc5ccc(-c6cnc7ccccc7c6)cc5c43)cc2C(F)(F)F)CC1` [Torin 1] displayed a cell viability of 0.97 ± 0.013.

As for `O=C1NC(=O)/C(=C\c2ccc3nccnc3c2)S1`, the cell viability was 1.04 ± 0.063.

As to `O=C1NC(=O)C(c2ccccc2[N+](=O)[O-])=C1Nc1ccc(O)c(Cl)c1`, the cell viability was found to be 1.07 ± 0.035.

On to `CCn1c(-c2nonc2N)nc2c(C#CC(C)(C)O)ncc(OC[C@H]3CCCNC3)c21`, for which the cell viability was 0.954 ± 0.065.

Compound `O=C1NCCc2[nH]c(-c3ccncc3)cc21` showed a cell viability of 1.03 ± 0.054.

For `Cc1ccc(NC(=O)c2ccc(CN3CCN(C)CC3)cc2)cc1Nc1nccc(-c2cccnc2)n1` [Imatinib Mesylate], the cell viability was found to be 0.907 ± 0.17.

Take `Cc1[nH]c(/C=C2\C(=O)Nc3ccccc32)c(C)c1CCC(=O)O`: the cell viability came to 0.997 ± 0.061.

As for `CC(=O)Nc1cccc(-n2c(=O)n(C3CC3)c(=O)c3c(Nc4ccc(I)cc4F)n(C)c(=O)c(C)c32)c1`, the cell viability is 1.29 ± 0.13.

In turn, `COc1cc2c(Oc3ccc(NC(=O)C4(C(=O)Nc5ccc(F)cc5)CC4)cc3F)ccnc2cc1OCCCN1CCOCC1` displayed a cell viability of 0.875 ± 0.042.

`O=C(NC1CCNCC1)c1n[nH]cc1NC(=O)c1c(Cl)cccc1Cl` yielded a cell viability of 1.16 ± 0.18.

In the case of `C#Cc1cccc(Nc2ncnc3cc(OCCOC)c(OCCO)cc23)c1` [OSI-420 (Desmethyl Erlotinib)], the cell viability amounted to 0.954 ± 0.011.

Turning to `CN(C)CCOc1ccc(-c2nc(-c3ccncc3)c(-c3ccc4c(c3)CC/C4=N\O)[nH]2)cc1`, the cell viability amounted to 1.14 ± 0.064.

Turning to `NC(=O)Nc1sc(-c2ccc(F)cc2)cc1C(N)=O`, the cell viability came out at 0.93 ± 0.075.

As for `COc1cc2c(Oc3ccc4[nH]c(C)cc4c3F)ncnc2cc1OCCCN1CCCC1` [Cediranib (AZD2171)], the cell viability came to 0.769 ± 0.054.

For the compound `C=CC(=O)Nc1cccc(Sc2nc(Nc3ccc(N4CCN(C)CC4)cc3)ncc2Cl)c1`, the cell viability is 1.02 ± 0.15.

`COc1cc(Nc2ncc(F)c(Nc3ccc4c(n3)NC(=O)C(C)(C)O4)n2)cc(OC)c1OC` [R406(free base)] returned a cell viability of 0.99 ± 0.085.

Compound `O=C(Nc1cc(C(F)(F)F)cc(C(F)(F)F)c1)c1cc(Cl)ccc1O` had a cell viability of 0.618 ± 0.011.

As for `Cc1cc(C(=O)NOCCO)c(Nc2ccc(I)cc2F)n(C)c1=O`, the cell viability was 1.15 ± 0.042.

`O=C(NC[C@H](O)CO)c1ccncc1Nc1ccc(I)cc1F`: the cell viability came out at 1.14 ± 0.071.

The compound `CNC(=O)c1ccccc1Nc1nc(Nc2ccc(N3CCOCC3)cc2OC)ncc1Cl` gave a cell viability of 0.933 ± 0.069.

The compound `CC(C)(C)c1cnc(CSc2cnc(NC(=O)C3CCNCC3)s2)o1` yielded a cell viability of 1.06 ± 0.23.

On to `COc1ccc(S(=O)(=O)N(C(C)=O)c2ccccc2/C=C/c2cc[n+]([O-])cc2)cc1`, for which the cell viability is 1.17 ± 0.14.

The compound `Cn1cc(C2=C(c3ccc(Cl)cc3Cl)C(=O)NC2=O)c2ccccc21` had a cell viability of 0.952 ± 0.058.

Compound `Cn1cnc2c(F)c(Nc3ccc(Br)cc3Cl)c(C(=O)NOCCO)cc21` [AZD6244 (Selumetinib)] came in with a cell viability of 1.08 ± 0.035.

In the case of `O=c1cc(N2CCOCC2)oc2c(-c3ccccc3)cccc12`, the cell viability turned out to be 1.065 ± 0.0071.

Consider `O=C(O)c1ccc(Nc2ncc3c(n2)-c2ccc(Cl)cc2C(c2c(F)cccc2F)=NC3)cc1`, for which the cell viability worked out at 0.993 ± 0.067.

As to `Nc1ccc(-c2ccc3ncc4ccc(=O)n(-c5cccc(C(F)(F)F)c5)c4c3c2)cn1` [Torin 2], the cell viability worked out at 0.9595 ± 0.005.

`CCn1nnc2c(N3CCOCC3)nc(-c3ccc(NC(=O)Nc4ccc(C(=O)N5CCN(C)CC5)cc4)cc3)nc21`: the cell viability was determined as 1.09 ± 0.092.

The compound `N#C/C(=C\c1ccc(O)c(O)c1)C(=O)NCc1ccccc1` showed a cell viability of 0.946 ± 0.031.

`COc1cc2ncnc(Nc3cccc(Br)c3)c2cc1OC` gave a cell viability of 1.07 ± 0.064.
